# Reference: PubChem BioAssay (NCI)
# This is part of a sample that, as a whole, favours compounds with a hit. Of some 83,000 tested, about 20% had one in any assay.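 Results are percent growth after 48 hours of single-concentration exposure. 100 means growth as in untreated cells, lower positive values show inhibition; negative values down to -100 show cell death.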 Unmarked numbers belong to inactive results. Activity calls are given as the source filed them. Rule for the calls: active = growth percent below 10; inactive = the rest.
# Tested on: HL-60(TB) leukemia
# Assay: NCI-60 one-dose screen, 48 h (100 = growth as untreated, 0 = no growth, -100 = all killed)
# Conditions: 10 µM unless noted
row,SMILES,growth
1,Cc1[nH]ccc2cc3nc4ccccc4c3cc12,16.4%
2,CCN1CCN(c2cc(-c3cn[nH]c3-c3cc(C)cc(OC)c3)nc(-c3cccnc3)n2)CC1,64.9%
3,CCNCCNc1cc(-c2ccc(C(F)(F)F)cc2)c(C#N)c2nc3cc(Cl)c(Cl)cc3n12,-56.9% (active)
4,O=c1nc(NO)[nH]c(=O)n1Cc1ccc(F)cc1,103%
5,CN(C)c1ccc(/C=C/C(=O)c2ccc(NC(N)=O)cc2)cc1,87.3%
6,Cc1ccc(C(=O)/C(=C/c2ccc([N+](=O)[O-])cc2)SCc2ccc(Cl)cc2)cc1,58%
7,CCCC(=O)NC(c1ccc2c(c1)OCO2)c1cc(Cl)c2cccnc2c1O (stereo not given),-19.5% (active)
8,CCN1C(=O)N(CC)C2Nn3c(s/c(=C\c4ccccc4Br)c3=O)=NC21 (stereo not given),-34.7% (active)
9,COc1ccc2nc3cc(Cl)ccc3c(N3CCN(c4nccc(Nc5ccc(Cl)cc5)n4)CC3)c2c1,48%
10,COS(=O)(=O)CCN(CCOS(C)(=O)=O)S(C)(=O)=O,82.9%
11,COc1c(B(O)O)cccc1-c1nc2ccc3[nH]ncc3c2c2c1C1CCC2C1 (stereo not given),20%
12,CN(Cc1ccccc1)c1nc(Cl)c(C2CC(c3ccc(F)cc3)=NN2C=O)s1 (stereo not given),102%
13,Cc1nc(N)nc2c1CCC(Nc1ccccc1)S2 (stereo not given),97.1%
14,Cc1cnc([C@]23CC[C@@H](C)[C@H](C)[C@H]2C2=CC[C@@H]4[C@@]5(C)Cc6c([nH]c7ccccc67)C(C)(C)[C@@H]5CC[C@@]4(C)[C@]2(C)CC3)o1,38.2% [100 µM]
15,Brc1ccsc1Br,102%
16,CCOC(=O)Oc1c(OC)cc(C(=O)c2ccc(OC)c(OC(=O)CCl)c2OC)cc1OC,-30.9% (active)
17,c1ccc2c(c1)Nc1ccncc1S2,132%
18,O=c1nc(N2CCOCC2)oc2c(-c3cccc4ccccc34)cccc12,93.6%
19,C=CC[N+](C)(C)C,107%
20,COc1cc([N+](=O)[O-])c2ncccc2c1O,72.1%

row,SMILES,growth
1,CN1CCN(Cc2ccc(NC(=O)c3cncc(C#Cc4cnc(N)c5cccnc45)c3)cc2C(F)(F)F)CC1,-13.9% (active)
2,CC(=O)Oc1ccc(C2OC(c3ccc4ccccc4c3OC(C)=O)=NN2C(C)=O)c(OC(C)=O)c1 (stereo not given),-30.7% (active)
3,Cc1nc(NC(=O)COc2cccc(/C=C3\COc4ccccc4C3=O)c2)sc1C,-61.4% (active)
4,O=C1C=CC2(O)OC(c3ccccc3)CC(=O)C2=C1O (stereo not given),50.5%
5,C=CCN(CC=C)C(=O)[C@H](CC)[C@@H]1CC[C@@H](C)[C@@H]([C@H](C)[C@@H](O)[C@@H](C)C(=O)[C@H](CC)C2O[C@]3(C=C[C@@H](O)[C@]4(CC[C@@](C)([C@H]5CC[C@](O)(CC)[C@H](C)O5)O4)O3)[C@H](C)C[C@@H]2C)O1 (stereo not given in full),-36.8% (active)
6,Cc1ccc(NC(=O)c2ccc(Nc3ncnc4c3cnn4-c3cccc(F)c3)cc2)cc1,90.2%
7,CN1CCN(Cc2ccc(NC(=O)c3cncc(C#Cc4cnc(N)c5ccncc45)c3)cc2C(F)(F)F)CC1,-9.61% (active)
8,COc1ccc(/C=C2\N=C(c3ccccc3)N(c3cc(OC)c(OC)cc3C(=O)N3N=C(C)CC3=O)C2=O)cc1,107%
9,O=C(O)c1cccc2oc(-c3ccccc3O)nc12,49.8%
10,CCOc1ccccc1NC(=O)CCC(=O)OC,78.7%
11,COc1cc(CCn2nnc3c(NCCCCO)ncnc32)cc(OC)c1,133%
12,COc1nc2c(cc1S(=O)(=O)c1ccccc1)CCc1c-2cnn1Cc1ccccc1,26.1%
13,COc1cc(CNC(=O)CCCC/C=C/C(C)C)ccc1OCc1cn(-c2ccc(C(F)(F)F)cc2)nn1,85.3%
14,Cc1ccc(/C=C/C(=O)C(=O)/C=C/c2ccc(C)cc2)cc1,93.3%
15,O=c1c2cccc(Cl)c2sc2c(NCCCNCCO)nc3ccccc3c12,-17.8% (active)
16,COC(=O)CC1=C(C)/C(=C/c2[nH]c(-c3ccc[nH]3)cc2OC)N=C1C,-29.2% (active)
17,CC(C)NC[C@@H](C(=O)N1CCN(c2ncnc3c2[C@H](C)C[C@H]3O)CC1)c1ccc(Cl)cc1,82%
18,CC[N+](CC)(CCOCCOCC[N+](CC)(CC)Cc1ccc([N+](=O)[O-])cc1)Cc1ccc([N+](=O)[O-])cc1,93.4%
19,CC(C)(C#N)Nc1ccccc1,105%
20,CCOC(=O)CCN(CCC(=O)OCC)c1ccccc1,104%
